Measured values published in PubChem BioAssay (NCI).
Compounds without any hit were thinned out: in the full panel of roughly 83,000, 20% have a hit.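 The endpoint reported here, percent growth, reads 100 for growth as untreated, 0 for no net growth and -100 for all cells dead.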 Calls of active or inactive are those of the source. Rule for the calls: active = growth percent below 10; inactive = the rest.

Tests used:
Experiment in all cases: NCI-60 one-dose screen, 48 h (100 = growth as untreated, 0 = no growth, -100 = all killed)
Conditions in all cases: 10 µM unless noted
NCI-H23 lung = system: NCI-H23 lung
NCI-H226 lung = system: NCI-H226 lung
NCI-H322M lung = system: NCI-H322M lung
HOP-62 NSCLC = system: HOP-62 NSCLC
NCI-H460 lung = system: NCI-H460 lung
NCI-H522 lung = system: NCI-H522 lung
A549/ATCC NSCLC = system: A549/ATCC NSCLC
786-0 renal = system: 786-0 renal
COLO 205 colon = system: COLO 205 colon
DU-145 prostate = system: DU-145 prostate
K-562 leukemia = system: K-562 leukemia
MALME-3M melanoma = system: MALME-3M melanoma
MDA-MB-231 breast = system: MDA-MB-231 breast
RXF 393 renal = system: RXF 393 renal
SF-268 CNS = system: SF-268 CNS
SF-295 CNS = system: SF-295 CNS
SF-539 CNS = system: SF-539 CNS
UACC-257 melanoma = system: UACC-257 melanoma
M14 melanoma = system: M14 melanoma

Measured: growth

COC(=O)CSc1ccc(Cl)cc1
inactive: NCI-H23 lung 102% | NCI-H226 lung 123% | NCI-H322M lung 102% | HOP-62 NSCLC 107% | NCI-H460 lung 109% | NCI-H522 lung 92.2% | A549/ATCC NSCLC 98% | 786-0 renal 95.3% | COLO 205 colon 108% | DU-145 prostate 111% | K-562 leukemia 89.6% | MALME-3M melanoma 95.5% | MDA-MB-231 breast 116% | RXF 393 renal 136% | SF-268 CNS 119% | SF-295 CNS 107% | SF-539 CNS 97.3% | UACC-257 melanoma 104% | M14 melanoma 103%

O=C(O)CSc1ccc(NCc2oc(CO)cc(=O)c2O)cc1
inactive: NCI-H23 lung 99.9% | NCI-H226 lung 94.8% | NCI-H322M lung 110% | HOP-62 NSCLC 105% | NCI-H460 lung 110% | NCI-H522 lung 89.3% | A549/ATCC NSCLC 103% | 786-0 renal 96.6% | COLO 205 colon 106% | DU-145 prostate 110% | K-562 leukemia 89% | MALME-3M melanoma 99.6% | MDA-MB-231 breast 97.2% | RXF 393 renal 110% | SF-268 CNS 107% | SF-295 CNS 106% | SF-539 CNS 92.2% | UACC-257 melanoma 105% | M14 melanoma 74.6%

CCNCCCn1c2c(c3ccc(Cl)cc3c1=O)C(=O)c1cc(OC)cnc1-2
active: NCI-H226 lung -6.31% | HOP-62 NSCLC -18.8% | NCI-H460 lung -69.9% | NCI-H522 lung -10.2% | 786-0 renal -95.4% | COLO 205 colon 8.78% | DU-145 prostate -97.4% | K-562 leukemia -84.2% | MDA-MB-231 breast -72.6% | RXF 393 renal 8.86% | SF-268 CNS -66%
inactive: NCI-H23 lung 28.8% | NCI-H322M lung 45% | A549/ATCC NSCLC 25.7% | MALME-3M melanoma 74.2% | SF-295 CNS 15.5% | SF-539 CNS 12% | UACC-257 melanoma 65.9% | M14 melanoma 40%

COc1cc2ncnc(Nc3ccc(S(=O)(=O)Nc4cc(C)on4)cc3)c2cc1OCCCN1CCN(c2ccc([N+](=O)[O-])cc2)CC1
inactive: NCI-H23 lung 103% | NCI-H226 lung 107% | NCI-H322M lung 103% | HOP-62 NSCLC 106% | NCI-H460 lung 110% | NCI-H522 lung 94.7% | A549/ATCC NSCLC 106% | 786-0 renal 109% | COLO 205 colon 105% | DU-145 prostate 112% | K-562 leukemia 120% | MALME-3M melanoma 104% | MDA-MB-231 breast 97.9% | RXF 393 renal 115% | SF-268 CNS 102% | SF-295 CNS 109% | SF-539 CNS 102% | UACC-257 melanoma 107% | M14 melanoma 98.4%

COc1ccc(N=C2CSc3nnc(-c4cc(F)c(Cl)cc4Cl)n3N2)cc1
inactive: NCI-H226 lung 27.9% | UACC-257 melanoma 38.5%
active: NCI-H23 lung -22.1% | NCI-H322M lung 6.08% | HOP-62 NSCLC -33.7% | NCI-H460 lung -63.2% | NCI-H522 lung -27.7% | A549/ATCC NSCLC -21.1% | 786-0 renal -44.5% | COLO 205 colon -21.1% | DU-145 prostate -48.9% | K-562 leukemia -58.4% | MALME-3M melanoma -45.1% | MDA-MB-231 breast -4.51% | RXF 393 renal -52.7% | SF-268 CNS 7.12% | SF-295 CNS -16.2% | SF-539 CNS -67.3% | M14 melanoma -44.7%

COc1ccc(Cl)cc1Nc1nc(C(F)(F)F)ccc1C(=O)NN
active: NCI-H322M lung 4.64% | HOP-62 NSCLC -30.8% | 786-0 renal 2.09% | MALME-3M melanoma 8.85% | MDA-MB-231 breast 5.57% | RXF 393 renal -3.01%
inactive: NCI-H23 lung 39.9% | NCI-H226 lung 24.1% | NCI-H460 lung 70.3% | NCI-H522 lung 12.9% | A549/ATCC NSCLC 47.6% | COLO 205 colon 12.5% | DU-145 prostate 40% | K-562 leukemia 55.7% | SF-268 CNS 26.4% | SF-295 CNS 16.7% | SF-539 CNS 31.2% | UACC-257 melanoma 28.3% | M14 melanoma 38%

CCCCCCCOc1cccc(/C=C2\N=C3SCCCN3C2=O)c1
inactive: NCI-H23 lung 97.3% | NCI-H226 lung 93.7% | NCI-H322M lung 101% | HOP-62 NSCLC 108% | NCI-H460 lung 103% | NCI-H522 lung 62.3% | A549/ATCC NSCLC 91.8% | 786-0 renal 92.5% | COLO 205 colon 92.9% | DU-145 prostate 94.5% | K-562 leukemia 90.4% | MALME-3M melanoma 139% | MDA-MB-231 breast 87.7% | RXF 393 renal 116% | SF-268 CNS 103% | SF-295 CNS 93.8% | SF-539 CNS 111% | UACC-257 melanoma 114% | M14 melanoma 102%

Nc1ncnc2c1N=C(c1ccc3c(c1)OCO3)CC(c1ccc(Cl)cc1)N2 (centres undefined)
inactive: NCI-H23 lung 81.8% | NCI-H226 lung 73.3% | NCI-H322M lung 71.2% | HOP-62 NSCLC 44.1% | NCI-H460 lung 83.3% | NCI-H522 lung 84.3% | A549/ATCC NSCLC 79.6% | 786-0 renal 74.3% | COLO 205 colon 68.1% | DU-145 prostate 92% | K-562 leukemia 83.8% | MALME-3M melanoma 77.2% | MDA-MB-231 breast 72.3% | RXF 393 renal 55.1% | SF-268 CNS 77.3% | SF-295 CNS 93.4% | SF-539 CNS 80.2% | UACC-257 melanoma 96.2% | M14 melanoma 96%

O=c1c2cc(Br)cc(Br)c2nc(-c2ccc(Cl)cc2)n1/N=C/c1cccc(F)c1
active: 786-0 renal 9.97%
inactive: NCI-H23 lung 53.6% | NCI-H226 lung 40.9% | NCI-H322M lung 49.3% | HOP-62 NSCLC 10.8% | NCI-H460 lung 40.1% | NCI-H522 lung 38.9% | A549/ATCC NSCLC 48.6% | COLO 205 colon 54.3% | DU-145 prostate 91.4% | K-562 leukemia 63.2% | MALME-3M melanoma 63.3% | MDA-MB-231 breast 46.1% | RXF 393 renal 47.2% | SF-268 CNS 70.4% | SF-295 CNS 41% | SF-539 CNS 64.4% | UACC-257 melanoma 93% | M14 melanoma 67.5%

c1coc(CNc2c3ccccc3nc3ccccc23)c1
inactive: NCI-H23 lung 63.6% | NCI-H226 lung 62.9% | NCI-H322M lung 65% | HOP-62 NSCLC 69.6% | NCI-H460 lung 56.5% | NCI-H522 lung 47.3% | A549/ATCC NSCLC 61.9% | 786-0 renal 65.7% | COLO 205 colon 35.2% | DU-145 prostate 76% | K-562 leukemia 44.7% | MALME-3M melanoma 90.4% | MDA-MB-231 breast 60.5% | RXF 393 renal 61.5% | SF-268 CNS 85.7% | SF-295 CNS 53.9% | SF-539 CNS 65.9% | UACC-257 melanoma 81.7% | M14 melanoma 79.7%

Cc1cc([N+](=O)[O-])c(C)cc1N
inactive: NCI-H23 lung 103% | NCI-H226 lung 101% | NCI-H322M lung 107% | HOP-62 NSCLC 103% | NCI-H460 lung 109% | NCI-H522 lung 77.5% | A549/ATCC NSCLC 104% | 786-0 renal 103% | COLO 205 colon 121% | DU-145 prostate 115% | K-562 leukemia 100% | MALME-3M melanoma 104% | MDA-MB-231 breast 90.3% | RXF 393 renal 105% | SF-268 CNS 105% | SF-295 CNS 109% | SF-539 CNS 105% | UACC-257 melanoma 109% | M14 melanoma 104%

COc1ccc(C2=NNC(c3ccc(Oc4nc5c(c(=O)n(C)c(=O)n5C)n4C)c(OC)c3)C2)cc1 (centres undefined)
inactive: NCI-H23 lung 103% | NCI-H226 lung 89.7% | NCI-H322M lung 102% | HOP-62 NSCLC 101% | NCI-H460 lung 95% | NCI-H522 lung 84.4% | A549/ATCC NSCLC 90.5% | 786-0 renal 98.7% | COLO 205 colon 127% | DU-145 prostate 109% | K-562 leukemia 112% | MALME-3M melanoma 103% | MDA-MB-231 breast 93.3% | RXF 393 renal 87.5% | SF-268 CNS 93.4% | SF-295 CNS 88.9% | SF-539 CNS 97.8% | UACC-257 melanoma 97.8% | M14 melanoma 96.9%

C[N+](C)(C)CC(=O)N/N=C\c1ccco1
inactive: NCI-H23 lung 99.6% | NCI-H226 lung 103% | NCI-H322M lung 105% | HOP-62 NSCLC 86.5% | NCI-H460 lung 108% | NCI-H522 lung 85.7% | A549/ATCC NSCLC 98.1% | 786-0 renal 102% | COLO 205 colon 107% | DU-145 prostate 104% | K-562 leukemia 53.3% | MALME-3M melanoma 100% | MDA-MB-231 breast 118% | RXF 393 renal 118% | SF-268 CNS 105% | SF-295 CNS 106% | SF-539 CNS 95.3% | UACC-257 melanoma 106% | M14 melanoma 111%

O=C1/C(=C/c2cc(F)cc(F)c2)Cc2cc(F)cc(F)c21
inactive: NCI-H23 lung 101% | NCI-H226 lung 91.4% | NCI-H322M lung 75.9% | HOP-62 NSCLC 95.1% | NCI-H460 lung 103% | NCI-H522 lung 83.3% | A549/ATCC NSCLC 102% | 786-0 renal 99.8% | COLO 205 colon 107% | DU-145 prostate 104% | K-562 leukemia 83.8% | MALME-3M melanoma 86% | MDA-MB-231 breast 95.1% | RXF 393 renal 93.1% | SF-268 CNS 91.4% | SF-295 CNS 95% | SF-539 CNS 89.8% | UACC-257 melanoma 113% | M14 melanoma 82.6%

COc1ccc(CNc2c3ccccc3nc3ccc(OC)cc23)cc1
active: NCI-H460 lung 6.48% | COLO 205 colon -51.4% | K-562 leukemia 0.27% | MALME-3M melanoma 7.06% | RXF 393 renal -2.57% | SF-539 CNS 8.46% | UACC-257 melanoma 6.58%
inactive: NCI-H23 lung 21.4% | NCI-H226 lung 33.8% | NCI-H322M lung 23.5% | HOP-62 NSCLC 34.1% | NCI-H522 lung 26.2% | A549/ATCC NSCLC 14.6% | 786-0 renal 15% | DU-145 prostate 20% | MDA-MB-231 breast 23.6% | SF-268 CNS 40.2% | SF-295 CNS 19.4% | M14 melanoma 19.5%

CCN(CC)c1ccc(/C=N/NC(=O)C[N+](C)(C)C)cc1
inactive: NCI-H23 lung 99.4% | NCI-H226 lung 98.9% | NCI-H322M lung 115% | HOP-62 NSCLC 99.2% | NCI-H460 lung 110% | NCI-H522 lung 100% | A549/ATCC NSCLC 100% | 786-0 renal 101% | COLO 205 colon 111% | DU-145 prostate 113% | K-562 leukemia 54.3% | MALME-3M melanoma 92.6% | MDA-MB-231 breast 119% | RXF 393 renal 112% | SF-268 CNS 110% | SF-295 CNS 109% | SF-539 CNS 110% | UACC-257 melanoma 104% | M14 melanoma 110%
